Source: the antibiotic and cytotoxicity screens of Wong et al. (2023)
The campaign covered roughly 39,000 compounds. About 3,300 (8.5%) were called active. This is one part of a sample in which actives are shown more often than they occur.

The molecules below were run on HepG2 (assay: cytotoxicity call (relative viability < 0.9)). Details: 10 µM.

| Structure (SMILES) | cytotoxicity call |
| --- | --- |
| C[C@H](CO)N1C[C@H](C)[C@H](CN(C)S(=O)(=O)c2ccc(Cl)cc2)OCCCC[C@H](C)Oc2ccc(NS(=O)(=O)c3ccc(F)cc3)cc2C1=O | active |
| COc1ccc(S(=O)(=O)N(C)C[C@H]2OCCCC[C@H](C)Oc3ccc(NC(=O)C4CCCCC4)cc3C(=O)N([C@@H](C)CO)C[C@@H]2C)cc1 | inactive |
| C[C@@H]1CN([C@@H](C)CO)C(=O)c2cccc(NS(C)(=O)=O)c2O[C@@H]1CN(C)S(=O)(=O)c1ccc(Cl)cc1 | inactive |
| CNc1[nH]cnc(=S)c1N | inactive |
| C[C@@H]1CN([C@@H](C)CO)C(=O)Cc2cc(NS(=O)(=O)c3ccccc3)ccc2O[C@@H]1CN(C)Cc1ccc(Oc2ccccc2)cc1 | active |
| Cc1noc(C)c1S(=O)(=O)Nc1ccc2c(c1)CC(=O)N([C@H](C)CO)C[C@@H](C)[C@@H](CN(C)Cc1ccc(Oc3ccccc3)cc1)O2 | inactive |
| C=CCCCCCCCCC(=O)Nc1ccccc1C | inactive |
| Cc1noc(C)c1S(=O)(=O)Nc1ccc2c(c1)CC(=O)N([C@@H](C)CO)C[C@@H](C)[C@H](CN(C)Cc1ccc3c(c1)OCO3)O2 | inactive |
| Cc1c(N2CCCC2)cc2c(c1-n1cccc1)C(C)(C)CC2(C)C | inactive |
| C[C@@H]1CCCCO[C@@H](CN(C)C(=O)c2ccccc2)[C@H](C)CN([C@@H](C)CO)C(=O)c2cc(NS(=O)(=O)c3ccccc3)ccc2O1 | inactive |
| COc1ccc(CN(C)C[C@@H]2OCCCC[C@@H](C)Oc3ccc(NC(=O)Nc4cccc5ccccc45)cc3C(=O)N([C@@H](C)CO)C[C@@H]2C)cc1 | inactive |
| CC(C)CC#Cc1cnc2c(c1)C(=O)N([C@@H](C)CO)C[C@@H](C)[C@@H](CN(C)C(=O)CN1CCOCC1)O2 | inactive |
| CO[C@H]1C[C@H](O[C@@H]2/C(C)=C/C[C@@H]3C[C@@H](C[C@]4(CC[C@H](C)[C@@H](C5CCCCC5)O4)O3)OC(=O)[C@@H]3C=C(C)/C(=N/O)[C@H]4OC/C(=C\C=C\[C@@H]2C)[C@]43O)O[C@@H](C)[C@@H]1O | active |
| C[C@H]1CN([C@@H](C)CO)C(=O)Cc2cc(NC(=O)CCN3CCOCC3)ccc2O[C@H]1CN(C)Cc1ccc(C(=O)O)cc1 | inactive |
| O=C(C[C@@H]1CC[C@H]2[C@@H](COC[C@@H](O)CN2C(=O)c2ccncc2)O1)NC1CCC1 | inactive |
| Cc1ccc(S(=O)(=O)N(C)C[C@@H]2OCCCC[C@@H](C)Oc3ccc(NS(=O)(=O)c4ccc(F)cc4)cc3C(=O)N([C@@H](C)CO)C[C@@H]2C)cc1 | inactive |
| NNC(=O)c1nnn(-c2nonc2N)c1CN1CCCCC1 | inactive |
| C[C@@H]1CN([C@H](C)CO)C(=O)Cc2cc(NC(=O)Nc3ccc4c(c3)OCO4)ccc2O[C@@H]1CN(C)C(=O)Nc1ccc(C(F)(F)F)cc1 | active |
| COc1ccc([C@@H]([C@H](Cc2ccccc2)OC(C)=O)N2C[C@@H]3C(=NO[C@H]3[C@@H](OC(C)=O)c3ccccc3)[C@@H]2Cc2ccccc2)cc1 | inactive |
| C[C@H](CO)N1C[C@H](C)[C@H](CN(C)C(=O)c2ccccc2F)Oc2ncc(C#Cc3ccncc3)cc2C1=O | inactive |
| C[C@@H]1CN([C@@H](C)CO)C(=O)c2cc(NC(=O)c3ccccc3)ccc2O[C@@H](C)CCCCO[C@@H]1CN(C)S(=O)(=O)c1ccc(Cl)cc1 | inactive |
| COc1ccc(S(=O)(=O)Nc2ccc3c(c2)C(=O)N([C@H](C)CO)C[C@H](C)[C@@H](CN(C)CC2CCCCC2)OCCCC[C@@H](C)O3)cc1 | inactive |

| Structure (SMILES) | cytotoxicity call |
| --- | --- |
| COc1ccc(S(=O)(=O)Nc2ccc3c(c2)C(=O)N([C@@H](C)CO)C[C@H](C)[C@H](CN(C)C(=O)Nc2cccc4ccccc24)OCCCC[C@@H](C)O3)cc1 | inactive |
| COc1ccc(-c2cc(=O)c3ccccc3o2)cc1 | inactive |
| C[C@H]1CN([C@@H](C)CO)C(=O)c2cccc(NC(=O)C3CCCCC3)c2O[C@H]1CN(C)Cc1ccc(Oc2ccccc2)cc1 | inactive |
| C[C@@H]1CCCCO[C@@H](CN(C)S(=O)(=O)c2ccccc2)[C@@H](C)CN([C@H](C)CO)C(=O)c2cc(NC(=O)Nc3ccc4c(c3)OCO4)ccc2O1 | inactive |
| C[C@@H]1CN([C@@H](C)CO)C(=O)Cc2cc(NC(=O)CCC(F)(F)F)ccc2O[C@H]1CN(C)Cc1ccc(Cl)c(Cl)c1 | active |
| C[C@@H]1CCCCO[C@H](CN(C)C(=O)Nc2ccc(F)cc2)[C@H](C)CN([C@@H](C)CO)C(=O)c2cc(NC(=O)Nc3cccc4ccccc34)ccc2O1 | inactive |
| COc1ccc2c3c(n(c2c1)C)[C@H](CO)N(C[C@]13CN(C1)C(=O)C1CC1)C(=O)CN1CCOCC1 | inactive |
| COc1ccc(-c2cc(=O)c3c(O)cc(OC)c(OC)c3o2)c(OC)c1 | inactive |
| C[C@@H]1CN([C@H](C)CO)C(=O)Cc2cc(NS(C)(=O)=O)ccc2O[C@@H]1CN(C)S(C)(=O)=O | inactive |
| C[C@@H]1CN([C@H](C)CO)C(=O)c2cccc(NC(=O)NC3CCCCC3)c2O[C@H]1CN(C)C(=O)Nc1ccc(C(F)(F)F)cc1 | active |
| C[C@H](CO)N1C[C@H](C)[C@H](CN(C)Cc2ccc(C(F)(F)F)cc2)Oc2c(NC(=O)Nc3cccc4ccccc34)cccc2C1=O | inactive |
| COc1ccc([C@H]([C@H](Cc2ccccc2)OC(C)=O)N(C/C=C\[C@@H](O)c2ccccc2)[C@@H](Cc2ccccc2)C(OC)OC)cc1 | inactive |
| C[C@@H]1CCCCO[C@@H](CN(C)CC2CCCCC2)[C@H](C)CN([C@H](C)CO)C(=O)c2cc(NS(=O)(=O)c3cccs3)ccc2O1 | inactive |
| Nc1nnc([C@H]2CCCO2)o1 | inactive |
| C[C@@H]1CN([C@H](C)CO)C(=O)c2cccc(NC(=O)Nc3ccc(C(F)(F)F)cc3)c2O[C@@H]1CN(C)Cc1ccc(Cl)c(Cl)c1 | active |
| CC(C)NC(=O)Nc1ccc2c(c1)C(=O)N([C@@H](C)CO)C[C@H](C)[C@H](CN(C)C(=O)Nc1ccc3c(c1)OCO3)O2 | inactive |
| C[C@@H]1CN([C@@H](C)CO)C(=O)c2cc(NC(=O)Nc3ccc(F)cc3)ccc2O[C@@H](C)CCCCO[C@H]1CN(C)Cc1ccc(Cl)c(Cl)c1 | inactive |
| CN1CCN(C(=O)C[C@H]2CC[C@@H]3[C@H](COC[C@H](O)CN3C(=O)C3CC3)O2)CC1 | inactive |
| C[C@@H]1CN([C@@H](C)CO)C(=O)Cc2cc(NC(=O)C3CCCCC3)ccc2O[C@H]1CN(C)Cc1ccc(C(F)(F)F)cc1 | inactive |
| CO[C@@H](C(=O)N(C)C[C@@H]1OCc2ccccc2-c2c(n(C)c3ccccc23)C(=O)N([C@H](C)CO)C[C@@H]1C)c1ccccc1 | inactive |
| OCCC[C@@H](O)c1ccc(OCCO)cc1 | inactive |
| C[C@H]1CN([C@@H](C)CO)C(=O)c2cc(NC(=O)Nc3ccc(C(F)(F)F)cc3)ccc2O[C@@H]1CN(C)S(=O)(=O)c1ccc(F)cc1 | inactive |

| Structure (SMILES) | cytotoxicity call |
| --- | --- |
| C[C@@H]1CN([C@H](C)CO)C(=O)c2cc(C#CC3(O)CCCC3)cnc2O[C@H]1CN(C)S(=O)(=O)c1cccc(F)c1 | inactive |
| CC(C)NC(=O)N(C)C[C@H]1Oc2ccc(NC(=O)CCN3CCOCC3)cc2C(=O)N([C@H](C)CO)C[C@H]1C | inactive |
| Cc1ccc(S(=O)(=O)N(C)C[C@H]2Oc3ccc(N(C)C)cc3CC(=O)N([C@@H](C)CO)C[C@H]2C)cc1 | inactive |
| NNC(=O)c1ccncc1.Nc1ccc(C(=O)O)c(O)c1 | active |
| Cc1ccc(S(=O)(=O)Nc2ccc3c(c2)C(=O)N([C@@H](C)CO)C[C@@H](C)[C@H](CN(C)CC2CCCCC2)OCCCC[C@H](C)O3)cc1 | inactive |
| CN1C(=O)c2cc(NC(=O)c3ccc(C(F)(F)F)cc3)ccc2OC[C@@H]2O[C@@H](CC(=O)NC3Cc4ccccc4C3)CC[C@H]21 | inactive |
| C[C@@H]1CCCCO[C@H](CN(C)S(=O)(=O)c2ccccc2)[C@@H](C)CN([C@H](C)CO)C(=O)c2cc(NC(=O)NC3CCCCC3)ccc2O1 | inactive |
| O=C(NO)c1ccc(C(=O)N/N=C/c2ccc(B(O)O)cc2)cc1 | inactive |
| C[C@@H]1CN([C@@H](C)CO)C(=O)c2cccc(NC(=O)C3CCCCC3)c2O[C@H]1CN(C)C(=O)Nc1cccc2ccccc12 | inactive |
| Cc1cc(C(=O)Nc2cccc3c2O[C@H](CN(C)S(=O)(=O)c2c(C)noc2C)[C@H](C)CN([C@@H](C)CO)C3=O)n(C)n1 | inactive |
| O=C(O)[C@H]1C[C@H](O)CN1Cc1ccccc1 | inactive |
| CC(C)NC(=O)Nc1ccc2c(c1)CC(=O)N([C@H](C)CO)C[C@H](C)[C@H](CN(C)Cc1ccc3c(c1)OCO3)O2 | inactive |
| Cc1ccc(S(=O)(=O)Nc2ccc3c(c2)C(=O)N([C@@H](C)CO)C[C@@H](C)[C@@H](CN(C)S(=O)(=O)c2c(C)noc2C)O3)cc1 | inactive |
| C[C@H]1CCCCO[C@H](CN(C)C(=O)C2CCCCC2)[C@@H](C)CN([C@@H](C)CO)C(=O)c2cc(NC(=O)Nc3ccc(F)cc3)ccc2O1 | active |
| C[C@@H]1CN([C@@H](C)CO)C(=O)Cc2cc(NS(=O)(=O)c3ccc(Cl)cc3)ccc2O[C@@H]1CN(C)Cc1ccc(Oc2ccccc2)cc1 | active |
| C[C@@H]1CN([C@@H](C)CO)C(=O)Cc2cc(NC(=O)Cc3ccccc3)ccc2O[C@H]1CN(C)Cc1ccc(Oc2ccccc2)cc1 | inactive |
| C[C@H]1CN([C@@H](C)CO)C(=O)c2cc(NS(=O)(=O)c3cn(C)cn3)ccc2O[C@@H]1CN(C)S(=O)(=O)c1ccc(F)cc1 | inactive |
| Cc1noc(C)c1NC(=O)Nc1ccc2c(c1)CC(=O)N([C@@H](C)CO)C[C@H](C)[C@H](CN(C)Cc1ccc(C(F)(F)F)cc1)O2 | inactive |
| C[C@@H]1CN([C@@H](C)CO)C(=O)c2cc(NC(=O)Nc3ccccc3)ccc2O[C@@H](C)CCCCO[C@@H]1CN(C)C(=O)Nc1cccc2ccccc12 | inactive |
| COc1cc(OC)nc([C@@H](NC(=O)C2CCN(Cc3ccc(Oc4ccccc4)cc3)CC2)c2ccccc2C)n1 | active |
| C[C@@H]1CN([C@H](C)CO)C(=O)c2cccc(NC(=O)Nc3ccc(C(F)(F)F)cc3)c2O[C@@H]1CN(C)C(=O)Nc1ccc(F)cc1 | inactive |
